Bioassay records (PubChem BioAssay)
nsP2pro inh = blocks chikungunya virus nsP2 protease peptide cleavage; 1.1% of 31,000 active; FRET peptide cleavage, nsP2pro, fluorescence 1 h; Potency, µM (titrated, usually from 24.9 µM), for the others: at the highest dose activity change, negative = inhibition, actives largely listed as inhibitors; note: nearly all actives have a fitted effect of over 60% in size
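FRET cleavage of 2.5 uM peptide 2 by 150 nM CHIKV protease domain at pH 8.0 (Tris, Tween 20). Compounds at 7 concentrations (up to 25 uM) preincubated 15 min. Fluorescence read after 1 h at room temperature.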
CHIKV nsP2 cell = cell-based CHIKV nsP2 protease inhibition, secondary | Potency, µM (highest dose often 51.1 µM), inactives show at the highest dose activity change, negative = inhibition, most hits filed as inhibitors | shares compounds with nsP2pro inh | cell-based CHIKV nsP2 protease reporter assay | 10% of 450 active; note: nearly all actives have a fitted effect of over 70% in size
NSP2 full ctr = selectivity test for CHIKV nsP2 protease inhibitors: full-length NSP2. shares compounds with nsP2pro inh. Full-length CHIKV NSP2 protease enzymatic counterscreen. Potency, µM (highest dose often 50.7 µM), inactives show at the highest dose activity change, negative = inhibition, most hits filed as inhibitors. 39% of 410 active. AID 1964101; note: nearly all actives have a fitted effect of over 65% in size
Furin counter = selectivity counter-screen for CHIKV nsP2 protease inhibitors: human furin; Potency, µM (top dose mostly 50.6 µM), for the others: at the highest dose activity change, negative = inhibition, usual class: inhibitors; Recombinant human furin enzymatic counterscreen, fluorogenic substrate; shares compounds with nsP2pro inh; 6% of 410 active
NS23 peptide cs = nsP2pro inhibition on native NS2/3 peptide substrate | Potency, µM (highest dose often 51 µM), for the others: top-dose activity change, negative = inhibition, actives largely listed as inhibitors | shares compounds with nsP2pro inh | Purified CHIKV nsP2 protease, endogenous NS2/3 peptide cleavage | 34% of 410 active | AID 1964103; note: nearly all actives have a fitted effect of over 55% in size
Papain counter = papain protease inhibition, counterscreen for nsP2pro inhibitors; Potency, µM (series often up to 51 µM), without a hit: at the top dose activity change, negative = inhibition, most hits filed as inhibitors; purified papain protease activity, enzymatic inhibition; 5% of 410 active; AID 1964104; shares compounds with nsP2pro inh
Target sequence (P00784 whole entry, looked up): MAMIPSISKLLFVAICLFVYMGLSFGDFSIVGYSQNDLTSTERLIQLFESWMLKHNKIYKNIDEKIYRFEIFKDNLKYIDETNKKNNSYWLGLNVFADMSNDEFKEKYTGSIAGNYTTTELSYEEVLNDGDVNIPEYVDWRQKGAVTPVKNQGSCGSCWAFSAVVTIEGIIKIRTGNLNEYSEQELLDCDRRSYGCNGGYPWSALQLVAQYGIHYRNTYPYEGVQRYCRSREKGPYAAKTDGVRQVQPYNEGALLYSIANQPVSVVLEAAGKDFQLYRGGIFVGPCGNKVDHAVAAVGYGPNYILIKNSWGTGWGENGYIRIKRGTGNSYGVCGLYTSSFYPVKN
nsP2pro confirm = confirmation of CHIKV nsP2 protease inhibitors. 43% of 410 active. CHIKV nsP2 protease enzymatic activity, qHTS. shares compounds with nsP2pro inh. Potency, µM (top dose mostly 25.5 µM), without a hit: at the top dose activity change, negative = inhibition, actives largely listed as inhibitors. AID 1964105; note: nearly all actives have a fitted effect of over 75% in size
HCV NS3 counter = selectivity counter-screen for CHIKV nsP2 protease inhibitors: HCV NS3/4A; shares compounds with nsP2pro inh; HCV NS3/4A protease biochemical counterscreen; Potency, µM (doses to about 50.9 µM), most hits filed as inhibitors; 20% of 410 active; note: nearly all actives have a fitted effect of over 55% in size
* = called active by the depositor; ! = a repeat was not active; [ ] = remark or other dose. Shown is part of a subset that was picked to be rich in hits. Calls come from the whole dose curve. % is set by controls: 0 for no effect and ±100 for the full control effect; potency is the fitted concentration of half-maximal effect.

What do the screens show for `CCSc1ncc(Cl)c(C(=O)Nc2ccc(S(=O)(=O)N(C)c3ccccc3)cc2)n1`?
nsP2pro inh: -12%

Results for CC(C)(C)c1cc(C(=O)/C(C#N)=N/Nc2cccc(Cl)c2)no1 ?
nsP2pro inh: 39%

How did OCC1OC(Oc2cc(O)c3c(c2)OC(c2ccc(O)cc2)C(O)C3)C(O)C1O (stereo not drawn) do in these assays?
nsP2pro inh: -4%[10 µM]

What do the screens show for `C=C[C@@H]1C[C@]1(NC(=O)[C@@H]1C[C@@H](Oc2ncc(OC)c3ccc(Cl)cc23)CN1C(=O)[C@@H](NC(=O)OC(C)(C)C)C(C)(C)C)C(=O)NS(=O)(=O)C1CC1`?
nsP2pro inh: -14%

How did CN(C)Cc1nnc(C2CC(NC(=O)c3cc(-c4ccsc4)n[nH]3)C2)n1C (stereo not drawn) do in these assays?
nsP2pro inh: -1%

How did CN(C)CC(=O)N1CCC[C@@H](n2nc(-c3ccc(Oc4ccccc4)cc3)c3c(N)ncnc32)C1 do in these assays?
nsP2pro inh: 131%

What do the screens show for `O=C(/C=C/c1ccc(O)cc1)OC[C@@]1(O)C=C[C@@H]2C(C(=O)O)=CO[C@@H](O[C@@H]3O[C@H](CO)[C@@H](O)[C@H](O)[C@H]3O)[C@@H]21`?
nsP2pro inh: 147%[10 µM]

How did Cc1ccc(S(=O)(=O)Nc2cnccc2C(=O)Nc2nc(-c3cccc(C)c3)cs2)cc1 do in these assays?
nsP2pro inh: 3%

What do the screens show for `Cc1cc(C)nc(NC(=S)N2CCN(c3ccc(Cl)c(Cl)c3)CC2)c1`?
nsP2pro inh: 0%

Results for O=C(COc1ccccc1)N[C@H]1CO[C@H]2[C@@H]1OC[C@@H]2Nc1nccc(-c2cccs2)n1 ?
nsP2pro inh: -12%

What do the screens show for `C[C@H](NC(=O)[C@H](Cc1ccccc1)NC(=O)OCc1ccccc1)C(=O)CF`?
nsP2pro inh: inconclusive; CHIKV nsP2 cell: -6%; NSP2 full ctr: inconclusive; Furin counter: 1%; NS23 peptide cs: -10%; Papain counter: 0.046µM*; nsP2pro confirm: inconclusive; HCV NS3 counter: inactive

Results for COc1ccc(Br)c(C(=O)Nc2cc3c(cc2N2CCCC2)n(C)c(=O)c(=O)n3C)c1 ?
nsP2pro inh: -33%

How did Cc1ccccc1C(=O)N1CCCN(c2ccc3nnc(-c4ccccc4)n3n2)CC1 do in these assays?
nsP2pro inh: 0%

Results for O=C(Nc1nnc(-c2ccco2)o1)c1ccncc1 ?
nsP2pro inh: -4%

How did c1cncc(CN2CCn3c(nnc3C3CCCNC3)C2)c1 (stereo not drawn) do in these assays?
nsP2pro inh: inconclusive; CHIKV nsP2 cell: 7%

Results for Cc1nn(-c2ccccc2[N+](=O)[O-])c(C)c1[C@@H]1C=C[C@@H](NCc2ccc(C(C)C)cc2)C1 ?
nsP2pro inh: 30%[39.2 µM]

What do the screens show for `O=C1Nc2ccccc2/C1=C/c1cc(O)ccc1O`?
nsP2pro inh: 7.9µM*; CHIKV nsP2 cell: inconclusive; NSP2 full ctr: inconclusive; Furin counter: inconclusive; NS23 peptide cs: 23µM*; Papain counter: -11%; nsP2pro confirm: 8µM*; HCV NS3 counter: 10µM*

What do the screens show for `O=C1Nc2c(Cl)cccc2/C1=C\c1cc(Cl)c(O)c(Cl)c1`?
nsP2pro inh: inactive

How did Cn1nnnc1Sc1ncnc2scc(I)c12 do in these assays?
nsP2pro inh: 2.2µM*; CHIKV nsP2 cell: 7.3µM*; NSP2 full ctr: -3%; Furin counter: -4%; NS23 peptide cs: -9%; Papain counter: -6%; nsP2pro confirm: 67%; HCV NS3 counter: inconclusive

What do the screens show for `COc1cccc(Nc2cnc3ccc(-c4ccc(F)cc4)nn23)c1`?
nsP2pro inh: 72%[39.2 µM]

How did CO/N=C(/C(=O)N[C@@H]1C(=O)N2C(C(=O)OCOC(=O)C(C)(C)C)=C(C)CS[C@H]12)c1csc(N)n1 do in these assays?
nsP2pro inh: -25%

Results for O=C(Nc1ccc(Cl)c(-c2nc3cc(Cl)ccc3o2)c1)c1cc([N+](=O)[O-])ccc1N1CCOCC1 ?
nsP2pro inh: -12%

Results for Cc1[nH]cnc1C[C@H]1CCc2c(C)c3ccccc3n2C1=O ?
nsP2pro inh: inconclusive; CHIKV nsP2 cell: -7%; NSP2 full ctr: 97%; Furin counter: -4%; NS23 peptide cs: -7%; Papain counter: -6%; nsP2pro confirm: 53%; HCV NS3 counter: inactive

How did COc1ccc(CCC(=O)N2CCCC(n3cc(-c4nc(-c5ccccc5)no4)nn3)C2)cc1 (stereo not drawn) do in these assays?
nsP2pro inh: 4%

Results for Cc1c(-c2cnccn2)ssc1=S ?
nsP2pro inh: 5µM*!; CHIKV nsP2 cell: inconclusive; NSP2 full ctr: 13µM*; Furin counter: -13%; NS23 peptide cs: 9.2µM*; Papain counter: -23%; nsP2pro confirm: 4µM*; HCV NS3 counter: inactive

How did Cc1cccc(C(=O)N2CC(Oc3ccc(-c4noc(C5CCOCC5)n4)cc3)C2)c1 do in these assays?
nsP2pro inh: -3%

Results for COc1ccccc1NC(=O)C1=C(C)Nc2nc(-c3ccco3)nn2C1c1ccccc1F (stereo not drawn) ?
nsP2pro inh: inconclusive; CHIKV nsP2 cell: 19%

How did CCOC(=O)c1cccc(NC(=O)CCSCCc2ccccn2)c1 do in these assays?
nsP2pro inh: -14%

Results for O=c1[nH]c(CCl)nc2sc3c(c12)CCC3 ?
nsP2pro inh: inactive

What do the screens show for `CC1CCCN(c2ncnc3c2CN(c2ccc(Cl)cc2)C(=O)CN3C)C1` (stereo not drawn)?
nsP2pro inh: inactive

What do the screens show for `O=C1c2ccccc2NC(c2ccc(Br)o2)N1O` (stereo not drawn)?
nsP2pro inh: 1%
